Assay results reported in PubChem BioAssay.
For some assays here: Entries with a potency or affinity are not part of this list. Activity calls are given as the source filed them. Unless noted, no rule for the calls is given here.

System: not listed separately
Assay: inhibition of 3D7 malaria parasite growth – strain 3D7 (AID 2306);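 also: 0% = DMSO wells and 100% = chloroquine plus artemisinin control wells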
Details: P. falciparum 3D7 erythrocytic growth, LDH absorbance, 72 h; at 2 µM; hits give high values

Growth inhibition, active:
O=c1cc(NC[C@@H]2CCC[C@@H]2NCc2ccc(Cl)c(Cl)c2)[nH]c2ccccc12 100%, O=C(NCCN1CCN(S(=O)(=O)c2ccc(OC3CCNCC3)c(Br)c2)CC1)c1ccc(Cl)c(Cl)c1 89%, CCc1ccc(N2C(N)=NC(N)=NC2(C)C)cc1 94%, CN1CCN(c2ccnc3ccc(NC(=O)Nc4ccc5c(c4)CCCC5=O)cc23)CC1 101%, CCOC(=O)c1[nH]c2ccc(F)cc2c1NC(=O)CN1CCN(c2cccc(C(F)(F)F)c2)CC1 96%, COc1ccc(CN2CCCN(Cc3cccc(C(=O)Nc4ccc(C)c(F)c4)c3)CC2)cc1 83%, O=C(NCCCCN1CCC(c2ccc3ccccc3c2O)CC1)c1ccc(-c2ccc(Cl)cc2)cc1 101%, CN(C)Cc1ccc(-c2cc3ncnc(Nc4ccc(OCc5cccc(F)c5)c(Cl)c4)c3s2)[nH]1 99%, CN(C)CCN(C)Cc1ccc(-c2ccc(NC(=O)c3cccc(Cl)c3)cc2)cc1 94%, COc1cc(NC(=O)c2ccc3oc4ccccc4c3c2)ccc1OCCN1CCCCC1 89%, COc1ccc(CN(C)CCOc2ccc(NC(=O)c3cccc4c(=O)cc(-c5ccccc5)[nH]c34)cc2)cc1OC 98%, CC(=O)Nc1ccc(Nc2c3ccccc3nc3ccccc23)cc1 89%, CN1C(=O)C(=O)N(CCCCCON=C(N)N)C1=S 101%, CCN1CCN(CCCNc2ccnc3cc(Cl)ccc23)CC1 101%, CS(=O)(=O)CCNCc1cccc(-c2cc3c(Nc4ccc(OCc5ccccc5)cc4)ncnc3cn2)c1 101%, COc1ccc(CNCc2ccc(-c3ccc(-c4nc5ccc(C(F)(F)F)cc5[nH]4)cc3)cc2)cc1 102%, Cc1cc(-c2cccc3c(C(=O)N4CCc5cc6nccc(N7CCN8CCC[C@H]8C7)c6cc54)cccc23)cc(C)n1 97%, Nc1nc2c(ncn2COC2COP(=O)(O)OC2)c(=O)[nH]1 (stereo not given) 81%, O=C(CCN(Cc1ccco1)c1nc(-c2ccc(F)cc2)nc2ccccc12)NC1CC1 94%, O=C(Nc1cccc(-c2ccc(-c3nc4ccc(C(F)(F)F)cc4[nH]3)cc2)c1)Nc1ccc(F)c(F)c1F 102%, Cc1nc(N)nc(N)c1C#CC1CCCC1 96%, Cn1ncc2ccc(Nc3nccc(-c4ccc5c(c4)c(N)nn5C)n3)cc21 99%, Clc1ccccc1CNc1noc(-c2sccc2Br)n1 97%, CN1CCC(Oc2cc(CN3CC[C@H](NC(=O)c4ccc(Cl)c(Cl)c4)C3)ccc2I)C1 (stereo not given in full) 97%, CCc1cn2c3c(cc(C(=O)N[C@@H](Cc4ccccc4)[C@H](O)CNC4CCCCC4)cc13)N(CC)S(=O)(=O)CC2 98%, CN1CCN(c2nc(NCCNc3ccc([N+](=O)[O-])cc3)c3ccccc3n2)CC1 90%, O=S(=O)(NCCN1CCCC1)c1ccc(-c2ccc(CN3Cc4ccccc4C3)cc2)s1 89%, CSc1c(CNCCCNc2cc(=O)c3ccccc3[nH]2)[nH]c2ccccc12 87%, CN1CCC(NCc2ccc(-c3cccc(S(=O)(=O)NCc4ccccc4)c3)cc2)CC1 101%, COc1ccc(-c2ccnc(-c3cccc(-c4ccccn4)n3)c2)cc1 97%, CC1CN(c2ccc(C(=O)NCC3CC3)cc2NC(=O)OCc2ccccc2)CC(C)O1 (stereo not given) 91%, Cc1noc(=O)c2ccc(NC(=O)C(O)(CSc3ccccc3)CC(C)C)cc12 (stereo not given) 99%, CCCCOP(=O)(COc1ccc(CCN(CC(O)COc2cccc3[nH]c4ccccc4c23)CC(O)COc2cccc3[nH]c4ccccc4c23)cc1)C1CCCCC1 (stereo not given) 89%, COc1ccc(NC(=O)Nc2cccc(-c3ccncc3)c2)cc1N1CCN(C)CC1 98%, CC(=O)c1c[nH]c2ccc(/C=C/C(=O)NC3CCC(CCN4CCc5ccc(C#N)cc5CC4)CC3)cc12 (stereo not given) 101%, c1ccc(COc2ccnc(NCCCOc3cccc(CN4CCCCC4)c3)c2)cc1 101%, Cc1cccc(OCC(=O)Nc2cccc(NC(=O)COc3cccc(C)c3)n2)c1 98%, Cn1nc(-c2ccccc2F)c2cc(C(=O)Nc3cccnc3)sc21 92%, CCN(CC)CCCSc1ccc(-c2ccc(SCCCN(CC)CC)cc2)cc1 87%, COCCCNc1sc(S(=O)(=O)c2ccccc2)nc1S(=O)(=O)c1ccc(C)cc1 84%

Target: Calcium-dependent protein kinase 1 (Plasmodium falciparum (isolate 3D7)) (UniProt P62344)
Sequence (P62344 whole entry, looked up): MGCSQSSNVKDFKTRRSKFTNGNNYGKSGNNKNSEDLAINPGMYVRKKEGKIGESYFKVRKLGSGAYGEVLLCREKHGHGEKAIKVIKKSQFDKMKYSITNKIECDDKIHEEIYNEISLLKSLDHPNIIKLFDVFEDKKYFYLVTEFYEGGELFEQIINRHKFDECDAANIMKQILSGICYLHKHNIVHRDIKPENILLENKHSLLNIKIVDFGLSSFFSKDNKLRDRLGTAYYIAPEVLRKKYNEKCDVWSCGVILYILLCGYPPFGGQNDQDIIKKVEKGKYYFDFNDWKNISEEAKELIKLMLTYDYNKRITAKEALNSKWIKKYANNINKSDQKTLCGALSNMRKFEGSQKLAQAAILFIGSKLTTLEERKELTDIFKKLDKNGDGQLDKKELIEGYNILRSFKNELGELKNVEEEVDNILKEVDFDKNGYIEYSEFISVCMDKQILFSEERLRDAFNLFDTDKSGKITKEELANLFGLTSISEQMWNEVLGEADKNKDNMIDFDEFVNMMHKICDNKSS
Assay: PfCDPK1 kinase inhibitors, biochemical, TCAMS library (AID 1159585; cut-off not given, nearly all actives have IC50 up to about 0.98 µM;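 also: inhibitors leave more ATP so luminescence rises with inhibition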)
Details: recombinant PfCDPK1, Kinase-Glo ATP depletion luminescence

outcome, inactive:
O=c1cc(NC[C@@H]2CCC[C@@H]2NCc2ccc(Cl)c(Cl)c2)[nH]c2ccccc12, O=C(NCCN1CCN(S(=O)(=O)c2ccc(OC3CCNCC3)c(Br)c2)CC1)c1ccc(Cl)c(Cl)c1, CCc1ccc(N2C(N)=NC(N)=NC2(C)C)cc1, CN1CCN(c2ccnc3ccc(NC(=O)Nc4ccc5c(c4)CCCC5=O)cc23)CC1, CCOC(=O)c1[nH]c2ccc(F)cc2c1NC(=O)CN1CCN(c2cccc(C(F)(F)F)c2)CC1, COc1ccc(CN2CCCN(Cc3cccc(C(=O)Nc4ccc(C)c(F)c4)c3)CC2)cc1, O=C(NCCCCN1CCC(c2ccc3ccccc3c2O)CC1)c1ccc(-c2ccc(Cl)cc2)cc1, CN(C)Cc1ccc(-c2cc3ncnc(Nc4ccc(OCc5cccc(F)c5)c(Cl)c4)c3s2)[nH]1, CN(C)CCN(C)Cc1ccc(-c2ccc(NC(=O)c3cccc(Cl)c3)cc2)cc1, COc1cc(NC(=O)c2ccc3oc4ccccc4c3c2)ccc1OCCN1CCCCC1, COc1ccc(CN(C)CCOc2ccc(NC(=O)c3cccc4c(=O)cc(-c5ccccc5)[nH]c34)cc2)cc1OC, CC(=O)Nc1ccc(Nc2c3ccccc3nc3ccccc23)cc1, CN1C(=O)C(=O)N(CCCCCON=C(N)N)C1=S, CCN1CCN(CCCNc2ccnc3cc(Cl)ccc23)CC1, CS(=O)(=O)CCNCc1cccc(-c2cc3c(Nc4ccc(OCc5ccccc5)cc4)ncnc3cn2)c1, COc1ccc(CNCc2ccc(-c3ccc(-c4nc5ccc(C(F)(F)F)cc5[nH]4)cc3)cc2)cc1, Cc1cc(-c2cccc3c(C(=O)N4CCc5cc6nccc(N7CCN8CCC[C@H]8C7)c6cc54)cccc23)cc(C)n1, Nc1nc2c(ncn2COC2COP(=O)(O)OC2)c(=O)[nH]1 (stereo not given), O=C(CCN(Cc1ccco1)c1nc(-c2ccc(F)cc2)nc2ccccc12)NC1CC1, O=C(Nc1cccc(-c2ccc(-c3nc4ccc(C(F)(F)F)cc4[nH]3)cc2)c1)Nc1ccc(F)c(F)c1F, Cc1nc(N)nc(N)c1C#CC1CCCC1, Cn1ncc2ccc(Nc3nccc(-c4ccc5c(c4)c(N)nn5C)n3)cc21, Clc1ccccc1CNc1noc(-c2sccc2Br)n1, CN1CCC(Oc2cc(CN3CC[C@H](NC(=O)c4ccc(Cl)c(Cl)c4)C3)ccc2I)C1 (stereo not given in full), CCc1cn2c3c(cc(C(=O)N[C@@H](Cc4ccccc4)[C@H](O)CNC4CCCCC4)cc13)N(CC)S(=O)(=O)CC2, CN1CCN(c2nc(NCCNc3ccc([N+](=O)[O-])cc3)c3ccccc3n2)CC1, O=S(=O)(NCCN1CCCC1)c1ccc(-c2ccc(CN3Cc4ccccc4C3)cc2)s1, CSc1c(CNCCCNc2cc(=O)c3ccccc3[nH]2)[nH]c2ccccc12, CN1CCC(NCc2ccc(-c3cccc(S(=O)(=O)NCc4ccccc4)c3)cc2)CC1, COc1ccc(-c2ccnc(-c3cccc(-c4ccccn4)n3)c2)cc1, CC1CN(c2ccc(C(=O)NCC3CC3)cc2NC(=O)OCc2ccccc2)CC(C)O1 (stereo not given), Cc1noc(=O)c2ccc(NC(=O)C(O)(CSc3ccccc3)CC(C)C)cc12 (stereo not given), CCCCOP(=O)(COc1ccc(CCN(CC(O)COc2cccc3[nH]c4ccccc4c23)CC(O)COc2cccc3[nH]c4ccccc4c23)cc1)C1CCCCC1 (stereo not given), COc1ccc(NC(=O)Nc2cccc(-c3ccncc3)c2)cc1N1CCN(C)CC1, CC(=O)c1c[nH]c2ccc(/C=C/C(=O)NC3CCC(CCN4CCc5ccc(C#N)cc5CC4)CC3)cc12 (stereo not given), c1ccc(COc2ccnc(NCCCOc3cccc(CN4CCCCC4)c3)c2)cc1, Cc1cccc(OCC(=O)Nc2cccc(NC(=O)COc3cccc(C)c3)n2)c1, Cn1nc(-c2ccccc2F)c2cc(C(=O)Nc3cccnc3)sc21, CCN(CC)CCCSc1ccc(-c2ccc(SCCCN(CC)CC)cc2)cc1, COCCCNc1sc(S(=O)(=O)c2ccccc2)nc1S(=O)(=O)c1ccc(C)cc1
